# Rpn11 inh: inhibitors of human proteasome Rpn11; O00487; human 26S proteasome, Ub4-pepOG fluorescence polarization; 20S core pre-blocked with epoxomicin; inhibition, % at 20 µM; 0.59% of 360,000 active;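 active = inhibition at 20 µM, scaled to each plate's controls, above about 33%, limit read from the data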
# Target sequence (O00487 whole entry, looked up): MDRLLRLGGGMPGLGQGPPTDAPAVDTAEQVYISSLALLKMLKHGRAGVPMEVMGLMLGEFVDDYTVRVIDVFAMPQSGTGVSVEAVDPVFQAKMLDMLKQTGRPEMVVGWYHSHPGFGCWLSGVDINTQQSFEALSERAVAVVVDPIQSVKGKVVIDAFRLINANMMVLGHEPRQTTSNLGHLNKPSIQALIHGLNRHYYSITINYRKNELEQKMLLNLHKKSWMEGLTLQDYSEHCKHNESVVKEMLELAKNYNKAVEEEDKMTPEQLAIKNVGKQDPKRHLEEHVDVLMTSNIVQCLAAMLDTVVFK
# Fh CTSL1 inh: cathepsin L1 inhibition, PFM18AAP counter-screen; recombinant F. hepatica cathepsin L1, Z-Leu-Arg-MCA fluorescence; inhibition, % at 5.96 µM; 0.49% of 300,000 active; AID 1906;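 active = inhibition above the mean of all tested compounds plus 3 SD, set per screening campaign, cut at about 17% in these data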;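 also: 0% = plate median of test compound wells and 100% = 1 µM Z-Phe-Ala-diazomethylketone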
# TPT1 inh: inhibitors of Candida albicans tRNA 2'-phosphotransferase TPT1; recombinant caTPT1, FP RNA substrate dephosphorylation; AID 1962; 0.81% of 300,000 active; inhibition, % at 5 µM;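 active = inhibition above the mean of all tested compounds plus 3 SD, set per screening campaign, cut at about 24% in these data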;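 also: plate controls were DMSO alone for no effect and ferristatin control at 100 nM for full effect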
# NRP1-CendR mod: NRP-1/CendR interaction modulation. 0.85% of 360,000 active. AID 602438. O14786. FAM-RPARPAR peptide binding to NRP-1, fluorescence polarization. inhibition, % at 25 µM;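 active = inhibition or corrected inhibition above about 18%, plus a signal ratio from 0.5 to 1.5, limit read from the data, passing the limit was not always enough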
# PHOSPHO1 inh: PHOSPHO1 (human) inhibition; Q8TCT1; 1.1% of 290,000 active; inhibition, % at 13.3 µM; recombinant PHOSPHO1, absorbance phosphatase assay; in the data active = inhibition above about 60%
# Target sequence (Q8TCT1 whole entry, looked up): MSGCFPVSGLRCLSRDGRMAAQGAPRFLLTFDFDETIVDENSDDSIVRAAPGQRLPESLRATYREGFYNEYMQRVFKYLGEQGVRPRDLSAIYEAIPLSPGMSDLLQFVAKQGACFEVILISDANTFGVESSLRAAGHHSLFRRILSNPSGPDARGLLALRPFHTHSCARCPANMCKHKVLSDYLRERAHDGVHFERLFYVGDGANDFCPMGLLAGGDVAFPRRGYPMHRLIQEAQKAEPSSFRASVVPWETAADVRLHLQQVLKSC
# HNF4A DNA FP: change in binding of human HNF4 alpha to DNA | P41235 | HNF4a-FITC DNA binding, fluorescence polarization, 1 h | activity change, % at 10 µM | 0.3% of 360,000 active | AID 1224865; in the data active = activity change above about 30%, passing the limit was not always enough
# * hit, by the source's call; . = no result shown. Only some compounds are listed: those with a hit (about 3.3% of all), similar ones and a draw of the others.
SMILES,Rpn11 inh,Fh CTSL1 inh,TPT1 inh,NRP1-CendR mod,PHOSPHO1 inh,HNF4A DNA FP
Cc1ccsc1C(=O)OCc1csc(-c2ccccc2)n1,0.2,-1.3,-8.3,-6.8,20.0,0.3
COc1ccc(CSc2nncn2N)cc1Br,-2.2,18.7*,-1.2,-3.6,11.6,-1.7
COc1ccccc1NC(=S)NNC(=O)c1nn(C)c(C)c1Cl,-12.0,1.9,-2.8,-4.7,78.9*,-0.7
COc1cc(O)c(C(CC(=O)N2CCOCC2)c2ccc3c(c2)OCO3)c(OC)c1 (centres undefined),-5.7,2.9,-2.0,27.6*,39.7,-2.1
CC(C)(C)N=C1NN=C(c2ccc(Cl)cc2)CS1,-1.5,21.5*,3.3,-11.6,17.1,1.5
C[C@H]1CN([C@@H](C)CO)S(=O)(=O)c2ccc(Br)cc2O[C@H]1CN(C)C(=O)c1cccc(F)c1,-5.1,.,.,-0.2,.,5.2
COc1ccccc1N1CSC2=C(C#N)C(c3ccc(SC)cc3)CC(=O)N2C1 (centres undefined),38.1,1.5,10.9,-88.7,91.5*,-0.3
CC1CCCN(C(=O)CCCNC(=O)c2ccc(Cl)cc2)C1 (centres undefined),-9.7,-0.3,3.7,14.9,30.1,-3.3
O=C(O)c1ccc(C(=O)Nc2cccc3ccccc23)c(C(=O)O)c1,8.1,.,.,24.9*,-10.7,-3.6
O=c1c2c3c(sc2nc2n1CCCS2)CCCC3,-2.8,-2.3,1.1,6.0,27.0,3.8
CC(C)(C)c1cc[n+](-c2nc([O-])sc2C=O)cc1,-15.6,0.2,-2.4,10.1,-5.0,-2.7
Cc1ccc(-c2cc3c(nn2)-c2ccccc2C3=O)cc1,6.9,0.3,-1.7,-5.8,23.6,1.5
Cc1ccc2nc(SCc3nnc(-c4ccccc4Br)o3)[nH]c2c1,5.2,0.7,-1.9,33.3*,20.6,0.4
CC(=O)Nc1ccc(S(=O)(=O)N[C@@H](C)C(=O)NC2CCCc3ccccc32)cc1 (some centres undefined),2.8,.,.,-1.8,.,3.4
COc1ccc(C(=O)N[C@H](C(=O)NCc2ccco2)C(C)C)cc1,-5.8,18.5*,-4.7,-3.2,3.2,3.1
COc1ccc(C(=O)Nc2cccc(C(=O)N3CCCCC3)c2)cc1,0.1,0.1,0.4,1.8,65.8*,-1.3
CC(C)(C)c1ccc(-c2nnc(SCC(=O)O)n2N)cc1,0.3,-2.9,-3.3,-12.9,75.1*,2.6
C#CCOCCOCCOCCNc1nc(N2CCOCC2)nc(N2CCN(C(=O)[C@H](CCCCN)n3cc(CCC(=O)O)nn3)CC2)n1,6.2,.,.,6.9,.,2.3
COc1ccc(-c2[nH]ncc2CN2CCN(c3ccccn3)CC2)c(OC)c1,10.7,-1.5,-4.3,2.7,60.1*,-2.1
CC(C)CC(=O)N1CCN(S(C)(=O)=O)CC1,-5.5,-0.1,6.7,14.1,8.8,-0.6
COc1cccc(-n2c(O)c(C=NCc3ccccn3)c3ccccc3c2=O)c1,0.7,-4.8,-3.7,3.0,21.9,4.0
Fc1cnc(N2CCOCC2)nc1N1CCOCC1,-5.5,-0.7,2.7,21.0*,45.5,-2.7
Oc1ccc(N=Cc2ccc(O)c(O)c2)cc1,7.3,46.3*,2.2,13.7,1.5,-2.2
S=c1[nH]nc(-c2ccccc2)n1/N=C/C=C/c1ccco1,0.6,4.2,3.5,-8.1,-14.5,1.5
CSCc1ccc(C(=O)N2CCCC(Nc3ccc(F)cc3)C2)o1 (centres undefined),-5.0,-4.1,-2.9,-3.3,32.6,-2.0
SMILES,Rpn11 inh,Fh CTSL1 inh,TPT1 inh,NRP1-CendR mod,PHOSPHO1 inh,HNF4A DNA FP
Cc1c(C(=O)Nc2ccc(S(=O)(=O)NCC3CCCO3)cc2)cccc1[N+](=O)[O-] (centres undefined),2.2,0.9,-1.0,37.7*,28.2,-1.0
CN(C)c1cccc(NC2=CC(=[N+]3CCOCC3)CC(C)(C)C2)c1,-4.1,4.1,-6.1,9.9,91.3*,-10.3
Cc1cc2c(=O)[nH]cnc2s1,5.7,0.4,-0.8,43.2*,32.0,0.7
Cc1cc(Cl)ccc1NC(=O)COC(=O)CCNS(=O)(=O)c1ccccc1,-2.1,.,.,-5.7,.,3.0
COC(=O)Nc1ccc2c(c1)N(C(=O)CCN1CCN3CCCC3C1)c1ccccc1S2 (centres undefined),-8.0,-3.0,2.6,3.8,66.2*,3.4
Cc1ccc(S(=O)(=O)NC2CC(=O)N(c3ccc4c(c3)OCCO4)C2)cc1 (centres undefined),-9.3,0.5,-0.9,1.9,.,-1.2
COC(=O)C1=C(C(=O)OC)SC2(S1)C(C(=O)OC)=C(C(=O)OC)SC1=C2c2cc(C)ccc2NC1(C)C,4.0,0.1,1.4,5.5,97.9*,2.5
O=c1c2ccccc2nc(/C=C/c2ccc([N+](=O)[O-])o2)n1CCCO,.,2.8,21.4,-201.4,-13.6,73.7*
COc1cc(/C=N/N=C2/NC(=O)C(c3ccccc3)S2)ccc1O (centres undefined),3.2,8.2,-1.4,-5.5,66.7*,-3.5
O=C(Nc1cccc(-c2nc3cccnc3s2)c1)C1c2ccccc2Oc2ccccc21,34.5,.,.,-28.0,6.2,47.3*
COc1ccccc1NC(=S)NNC(=O)c1nn(C)c(C)c1Br,7.4,4.4,-6.8,-12.0,-16.4,-2.1
O=C(CCl)N1N=C(c2ccco2)CC1c1cccs1 (centres undefined),8.1,26.3*,0.8,-15.3,-6.0,3.6
C=C(C)CNC(=O)CCc1nnc(Cc2cccc(C(F)(F)F)c2)o1,2.0,1.5,-0.1,3.8,-3.4,-3.7
O=C(c1ccc(N2CCOCC2)c([N+](=O)[O-])c1)N1CCCCC1,-3.2,0.7,-3.0,12.6,74.0*,3.0
O=C(N/C(=C\c1ccc(Cl)cc1)C(=O)N1CCOCC1)c1ccc([N+](=O)[O-])cc1,-1.8,1.3,2.8,0.8,80.3*,1.0
CCN(Cc1ccccc1)C(c1cc2ccc(C)cc2[nH]c1=O)c1nnnn1CCOC (centres undefined),5.1,-0.3,-3.1,-8.9,99.2*,-1.3
S=C(NCc1ccco1)N1CCN(C/C=C/c2ccccc2)CC1,3.8,-0.2,-0.5,-6.1,-44.4,-2.4
CC(OC(=O)c1ccc2ncsc2c1)C(=O)Nc1cccc(Cl)c1 (centres undefined),-8.5,.,.,5.9,.,6.4
O=C(NC1(O)C(=O)c2ccccc2C1=O)c1ccccc1,12.8,63.9*,2.6,19.8,1.2,-1.1
CCOc1ccc(-c2nc(CS(=O)(=O)CC(=O)NCc3ccc(F)cc3)c(C)o2)cc1,0.0,-2.8,2.9,-5.0,15.1,-1.3
COC(=O)c1ccccc1C(=O)N(c1ccccc1)c1ccccc1,3.5,1.6,-0.9,1.9,.,1.0
CCOC(=O)c1ccc2ncc(C(=O)OCC)c(NCCN(C)C)c2c1,-124.5,66.0*,-1.5,60.0*,.,-56.9
CCNC(=O)NC(=O)CSc1ccccc1F,-0.5,-3.7,0.1,34.9*,-5.0,2.5
O=C(CSc1nc2ccc(Cl)cc2[nH]1)NC1CCCC1,-3.1,-5.4,-2.8,14.3,22.6,-1.9
CCN(CC)C(=O)CSc1nc(OC)cc(=O)[nH]1,-3.8,-2.8,-0.7,-10.3,3.1,1.7
CC(C)n1c(C(=O)OCC(=O)NCc2ccc3c(c2)OCO3)cc2sccc21,0.5,-0.6,2.4,6.2,11.4,2.8
CCCCCc1nc2c(=O)n(C)c3ccccc3c2o1,2.8,2.6,-0.6,1.3,-11.4,-0.8

# Screens as filed in PubChem BioAssay.
